# Test results reported in PubChem BioAssay.
# Calls of active or inactive are those of the source.
# Legend:
# [1] = small molecules captured by biotinylated probe aFSTL3 – biochemical, small-molecule microarray, fluorescence 635/667, stem cell growth factor project, primary screen (AID 1064); conditions: higher = more signal;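 further: measures binding of the biotinylated anti-FSTL3 antibody to printed compounds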
# [2] = binders from COS7 lysate, DM2A8 probe, primary screen, torsin A project, cell lysate, small-molecule microarray, fluorescence 635/667 (AID 1065); conditions: higher = more signal, COS7 lysate expressing mutant human TOR1A
# [3] = small molecules captured by biotinylated probe aFGF2 – biochemical, small-molecule microarray, fluorescence 635/667, stem cell growth factor project, primary screen (AID 1067); conditions: higher = more signal;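 further: measures binding of biotinylated aFGF2 protein to printed compounds on slides; z-score merges feature fluorescence and signal-to-noise across triplicate slides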
# [4] = small molecules captured by biotinylated probe aFGF10 – biochemical, small-molecule microarray, fluorescence 635/667, stem cell growth factor project, primary screen (AID 1071); conditions: higher = more signal;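 further: score merges 667 nm spot intensity and signal to noise from triplicate slides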
# [5] = target: Neurogenic locus notch homolog protein 2 (Homo sapiens) (UniProt Q04721); assay: small molecules binding Notch2 protein – biochemical, small-molecule microarray, 635 nm fluorescence, stem cell growth factors, primary screen (AID 1073); conditions: higher = more signal
# [6] = target: Pro-neuregulin-1, membrane-bound isoform (Homo sapiens) (UniProt Q02297); assay: small molecules binding neuregulin-1 protein – biochemical, small-molecule microarray, fluorescence 635/667, psychiatric disease protein project, primary screen (AID 1075); conditions: NRG1 binding, 635 nm fluorescence, higher = more signal;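 further: score combines 667 nm spot fluorescence with signal to noise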
# [7] = system: Neuregulin-1 EGF-like domain; assay: small molecules binding NRG1 EGF domain – biochemical, small-molecule microarray, 635 nm fluorescence, primary screen (AID 1081); conditions: higher = more signal;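 further: binding of the protein to compounds printed on small-molecule microarray slides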
# [8] = FRG1 expression reporter modulators in myotubes – cell-based, C2C12 myotubes, firefly/Renilla luciferase, luminescence, FRG1 inhibition for FSHD, primary screen (AID 1084); conditions: FRG1 promoter luciferase, higher = more signal, called active from +8 up or from −8 down
# [9] = small molecules captured by biotinylated probe aFST – biochemical, small-molecule microarray, fluorescence 635/667, stem cell growth factor project, primary screen (AID 1086); conditions: higher = more signal;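 further: score merges 667 nm fluorescence with signal-to-noise of each printed compound spot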
# [10] = binders of probe aHhip on microarray, primary screen, stem cell growth factor project, biochemical, small-molecule microarray, fluorescence 635/667 (AID 1087); conditions: higher = more signal;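 further: score merges spot fluorescence at 667nm with spot signal to noise ratio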
# [11] = system: PRMT1 (protein arginine N-methyltransferase 1); assay: small molecules binding arginine methyltransferase PRMT1 – biochemical, small-molecule microarray, 635 nm fluorescence, primary screen (AID 1088); conditions: higher = more signal;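 further: binding of Prmt1 protein to compounds spotted on small-molecule microarray slides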
# [12] = growth effects on S. cerevisiae YJM789 – YJM789 clinical isolate, OD600, 24 h, basal, primary screen (AID 1089); conditions: higher = more signal, called active from +8 up or from −8 down;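 further: growth of clinical yeast isolate S. cerevisiae YJM 789 seeded 1000 cells per well; test concentration not given here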
# [13] = S. pombe growth modifiers, basal conditions – strain 972, OD600, 24 h, no modulator, primary screen (AID 1090);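 further: basal condition with compound alone and no growth modifier present; test concentration not given here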; conditions: S. pombe 972 growth, higher = more signal, called active from +8 up or from −8 down
# [14] = budding yeast growth modifiers under rapamycin – strain BY4716, OD600, 96 h, primary screen (AID 1091); further: test concentration not given here; conditions: S. cerevisiae BY4716 + rapamycin, higher = more signal, called active from +8 up or from −8 down
# [15] = target: Torsin-1A-interacting protein 2 (Homo sapiens) (UniProt Q8NFQ8); assay: small molecules binding lysate-expressed LULL1 – cell lysate, human LULL1 lysate, 635/667 nm fluorescence, primary screen (AID 1092); conditions: small-molecule microarray, hLULL1 lysate binding, 635 nm fluorescence; higher = more signal;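 further: probe is lysate of COS7 cells overexpressing human LULL1; score merges per-feature 667 nm fluorescence with signal-to-noise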
# [16] = optical density change of DRC41 E. coli – strain DRC41, OD650, 24 h, E. coli filamentation project, primary screen (AID 1093);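 further: MC1000 strain lacking acrAB efflux and sulA so SOS filamentation is blocked; test concentration not given here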; conditions: E. coli DRC41 growth, higher = more signal, called active from +8 up or from −8 down
# [17] = probe aLefty2 binding to arrayed compounds – biochemical, biotinylated probe, 635/667 nm fluorescence, primary screen (AID 1094); conditions: small-molecule microarray, higher = more signal;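 further: score merges spot fluorescence near 667 nm with spot signal-to-noise ratio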
# [18] = system: Noggin (protein binding on small-molecule microarray); assay: small molecules binding Noggin protein – biochemical, 635/667 nm fluorescence, primary screen (AID 1095); conditions: 635 nm fluorescence, higher = more signal;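 further: score merges 667 nm feature fluorescence with signal to noise over triplicate slides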
# [19] = target: Neurogenic locus notch homolog protein 3 (Homo sapiens) (UniProt Q9UM47); assay: small molecules binding NOTCH3 protein – biochemical, 635/667 nm fluorescence, primary screen (AID 1096); conditions: small-molecule microarray, 635 nm fluorescence, higher = more signal
# [20] = probe aEGFR binding to arrayed compounds – biochemical, biotinylated probe, 635/667 nm fluorescence, primary screen (AID 1097); conditions: small-molecule microarray, higher = more signal;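 further: probe is a biotinylated anti-EGFR antibody binding compounds printed on slides; score combines fluorescence near 667 nm and signal to noise of each spot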
# Sequence of Neurogenic locus notch homolog protein 2 (Homo sapiens) (Q04721 whole entry, looked up, canonical isoform): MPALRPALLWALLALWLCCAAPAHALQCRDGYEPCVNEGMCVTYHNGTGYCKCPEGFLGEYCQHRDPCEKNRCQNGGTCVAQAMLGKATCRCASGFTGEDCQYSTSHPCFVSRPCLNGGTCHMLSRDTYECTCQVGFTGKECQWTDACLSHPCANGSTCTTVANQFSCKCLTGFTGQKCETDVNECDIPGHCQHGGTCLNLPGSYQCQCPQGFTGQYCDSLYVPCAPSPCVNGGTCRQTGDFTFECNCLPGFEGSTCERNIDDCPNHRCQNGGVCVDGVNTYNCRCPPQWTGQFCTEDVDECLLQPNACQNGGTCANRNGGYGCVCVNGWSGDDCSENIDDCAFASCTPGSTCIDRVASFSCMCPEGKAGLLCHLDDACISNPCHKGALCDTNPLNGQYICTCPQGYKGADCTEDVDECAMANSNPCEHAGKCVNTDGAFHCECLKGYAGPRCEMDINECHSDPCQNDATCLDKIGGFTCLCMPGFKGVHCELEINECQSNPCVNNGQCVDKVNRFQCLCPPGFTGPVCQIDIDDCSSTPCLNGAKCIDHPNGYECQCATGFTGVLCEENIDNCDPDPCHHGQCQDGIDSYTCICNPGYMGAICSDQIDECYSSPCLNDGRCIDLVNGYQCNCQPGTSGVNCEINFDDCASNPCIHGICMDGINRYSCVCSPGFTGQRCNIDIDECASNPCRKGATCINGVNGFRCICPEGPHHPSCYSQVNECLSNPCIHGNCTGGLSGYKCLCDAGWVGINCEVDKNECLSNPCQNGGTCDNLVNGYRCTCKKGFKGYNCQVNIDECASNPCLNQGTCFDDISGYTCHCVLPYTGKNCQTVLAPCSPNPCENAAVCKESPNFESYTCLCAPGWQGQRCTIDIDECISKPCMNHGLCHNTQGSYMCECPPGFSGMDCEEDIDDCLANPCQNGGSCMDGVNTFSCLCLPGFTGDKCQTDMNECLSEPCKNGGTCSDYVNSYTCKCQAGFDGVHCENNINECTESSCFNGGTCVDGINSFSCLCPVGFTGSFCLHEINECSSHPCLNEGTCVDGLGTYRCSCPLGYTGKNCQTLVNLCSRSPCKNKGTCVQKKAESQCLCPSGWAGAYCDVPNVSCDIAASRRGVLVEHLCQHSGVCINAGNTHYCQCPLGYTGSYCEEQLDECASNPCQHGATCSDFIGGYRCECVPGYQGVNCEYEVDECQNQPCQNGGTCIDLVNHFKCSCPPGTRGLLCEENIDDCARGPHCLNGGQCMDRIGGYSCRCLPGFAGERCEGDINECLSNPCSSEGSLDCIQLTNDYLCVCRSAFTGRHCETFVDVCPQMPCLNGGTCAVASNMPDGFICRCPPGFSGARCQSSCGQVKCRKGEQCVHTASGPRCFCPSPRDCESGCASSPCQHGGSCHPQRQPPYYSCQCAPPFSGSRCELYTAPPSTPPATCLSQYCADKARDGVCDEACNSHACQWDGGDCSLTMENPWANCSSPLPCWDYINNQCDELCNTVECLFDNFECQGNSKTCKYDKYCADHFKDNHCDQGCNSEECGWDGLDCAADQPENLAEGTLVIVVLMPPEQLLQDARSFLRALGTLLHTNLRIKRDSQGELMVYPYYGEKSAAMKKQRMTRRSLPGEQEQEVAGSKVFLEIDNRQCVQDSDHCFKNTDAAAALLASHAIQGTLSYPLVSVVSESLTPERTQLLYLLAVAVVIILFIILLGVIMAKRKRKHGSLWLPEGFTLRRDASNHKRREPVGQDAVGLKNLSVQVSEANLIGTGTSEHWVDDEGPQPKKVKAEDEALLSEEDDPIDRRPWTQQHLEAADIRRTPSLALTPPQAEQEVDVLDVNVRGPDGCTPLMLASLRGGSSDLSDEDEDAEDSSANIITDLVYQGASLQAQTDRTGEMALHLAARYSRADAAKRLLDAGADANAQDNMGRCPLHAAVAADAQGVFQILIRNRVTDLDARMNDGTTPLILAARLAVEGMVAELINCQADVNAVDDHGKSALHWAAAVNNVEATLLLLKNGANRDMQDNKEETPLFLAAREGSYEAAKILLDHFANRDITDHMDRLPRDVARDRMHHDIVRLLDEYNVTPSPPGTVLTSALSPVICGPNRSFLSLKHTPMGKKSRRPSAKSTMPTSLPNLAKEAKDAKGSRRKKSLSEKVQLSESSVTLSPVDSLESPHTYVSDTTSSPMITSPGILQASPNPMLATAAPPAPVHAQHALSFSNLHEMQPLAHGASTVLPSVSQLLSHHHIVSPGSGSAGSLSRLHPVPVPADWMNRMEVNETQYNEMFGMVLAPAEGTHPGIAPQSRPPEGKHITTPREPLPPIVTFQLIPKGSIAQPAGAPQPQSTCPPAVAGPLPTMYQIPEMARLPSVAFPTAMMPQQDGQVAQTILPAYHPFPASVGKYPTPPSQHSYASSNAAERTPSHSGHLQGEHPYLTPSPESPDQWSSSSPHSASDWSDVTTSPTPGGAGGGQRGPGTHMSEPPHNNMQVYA
# Sequence of Neurogenic locus notch homolog protein 3 (Homo sapiens) (Q9UM47 whole entry, looked up): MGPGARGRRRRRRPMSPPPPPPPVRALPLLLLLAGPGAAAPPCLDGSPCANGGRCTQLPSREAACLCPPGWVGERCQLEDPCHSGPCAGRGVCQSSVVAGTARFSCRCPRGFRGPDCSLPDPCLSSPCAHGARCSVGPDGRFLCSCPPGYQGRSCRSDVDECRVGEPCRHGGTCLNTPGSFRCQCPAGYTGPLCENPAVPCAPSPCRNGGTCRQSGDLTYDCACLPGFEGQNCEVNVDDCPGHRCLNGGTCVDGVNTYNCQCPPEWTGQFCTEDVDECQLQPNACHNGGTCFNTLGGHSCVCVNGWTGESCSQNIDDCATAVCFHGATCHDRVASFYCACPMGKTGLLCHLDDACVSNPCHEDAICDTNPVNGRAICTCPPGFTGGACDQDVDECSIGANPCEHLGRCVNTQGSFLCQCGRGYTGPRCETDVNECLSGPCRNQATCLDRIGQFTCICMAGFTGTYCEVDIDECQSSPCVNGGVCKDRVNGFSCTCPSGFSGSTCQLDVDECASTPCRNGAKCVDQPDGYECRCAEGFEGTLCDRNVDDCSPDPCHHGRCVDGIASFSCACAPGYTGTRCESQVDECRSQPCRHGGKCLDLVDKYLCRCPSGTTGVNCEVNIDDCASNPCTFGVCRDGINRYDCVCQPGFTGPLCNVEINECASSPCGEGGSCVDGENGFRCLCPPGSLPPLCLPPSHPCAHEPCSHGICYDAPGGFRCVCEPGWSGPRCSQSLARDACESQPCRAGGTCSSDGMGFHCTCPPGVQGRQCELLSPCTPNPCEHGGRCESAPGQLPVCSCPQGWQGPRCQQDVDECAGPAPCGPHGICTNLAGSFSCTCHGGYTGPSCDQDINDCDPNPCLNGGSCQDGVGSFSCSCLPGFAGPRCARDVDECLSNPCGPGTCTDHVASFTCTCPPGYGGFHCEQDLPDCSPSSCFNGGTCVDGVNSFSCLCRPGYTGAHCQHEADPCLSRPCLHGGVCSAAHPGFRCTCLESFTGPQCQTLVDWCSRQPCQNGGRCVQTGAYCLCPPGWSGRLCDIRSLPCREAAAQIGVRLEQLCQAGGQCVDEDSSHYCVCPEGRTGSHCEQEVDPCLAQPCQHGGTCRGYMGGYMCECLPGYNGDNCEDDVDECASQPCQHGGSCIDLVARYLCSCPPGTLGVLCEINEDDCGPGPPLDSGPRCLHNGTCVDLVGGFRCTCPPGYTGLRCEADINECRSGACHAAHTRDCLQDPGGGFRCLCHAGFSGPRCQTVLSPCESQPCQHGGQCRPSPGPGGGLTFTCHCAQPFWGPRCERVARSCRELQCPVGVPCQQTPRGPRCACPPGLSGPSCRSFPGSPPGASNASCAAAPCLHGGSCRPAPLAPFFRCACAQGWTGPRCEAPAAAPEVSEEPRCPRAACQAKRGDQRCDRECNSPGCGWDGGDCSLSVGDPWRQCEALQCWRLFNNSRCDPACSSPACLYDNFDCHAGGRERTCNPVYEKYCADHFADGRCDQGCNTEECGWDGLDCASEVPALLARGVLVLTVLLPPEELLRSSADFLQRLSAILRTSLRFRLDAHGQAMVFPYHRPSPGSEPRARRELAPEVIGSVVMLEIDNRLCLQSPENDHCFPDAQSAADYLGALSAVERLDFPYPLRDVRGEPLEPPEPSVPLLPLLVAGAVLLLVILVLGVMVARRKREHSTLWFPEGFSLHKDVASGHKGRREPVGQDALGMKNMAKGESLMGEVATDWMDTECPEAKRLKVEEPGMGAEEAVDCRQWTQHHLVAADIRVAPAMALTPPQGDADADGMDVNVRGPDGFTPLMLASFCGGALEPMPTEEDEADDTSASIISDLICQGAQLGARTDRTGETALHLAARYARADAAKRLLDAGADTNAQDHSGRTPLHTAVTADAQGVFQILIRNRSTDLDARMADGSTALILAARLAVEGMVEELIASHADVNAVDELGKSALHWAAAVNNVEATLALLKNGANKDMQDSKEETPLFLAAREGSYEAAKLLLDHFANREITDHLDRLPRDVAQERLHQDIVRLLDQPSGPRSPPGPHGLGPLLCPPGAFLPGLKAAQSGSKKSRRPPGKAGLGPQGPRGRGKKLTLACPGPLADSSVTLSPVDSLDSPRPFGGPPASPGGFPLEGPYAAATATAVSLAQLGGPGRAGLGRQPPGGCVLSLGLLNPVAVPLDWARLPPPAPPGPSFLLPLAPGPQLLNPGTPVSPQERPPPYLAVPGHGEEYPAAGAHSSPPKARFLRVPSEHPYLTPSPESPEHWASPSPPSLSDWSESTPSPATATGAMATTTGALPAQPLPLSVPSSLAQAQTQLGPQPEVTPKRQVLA
Structure (SMILES),composite z-score [1],composite z-score [2],composite z-score [3],composite z-score [4],composite z-score [5],composite z-score [6],composite z-score [7],z-score [8],composite z-score [9],composite z-score [10],composite z-score [11],z-score [12],z-score [13],z-score [14],composite z-score [15],z-score [16],composite z-score [17],composite z-score [18],composite z-score [19],composite z-score [20]
COc1ccc(C(=O)Nc2ccc(CN3C(=O)[C@@]4(O[C@@H](CCO)[C@H]([Si](C)(C)c5ccc(OC)cc5)[C@H]4C)c4ccccc43)cc2)cc1,-0.0338,0.623,-0.113,0.187,0.912,1.22,1.1,-3.12 (inactive),0.25,-0.0645,1.54,-0.81 (inactive),-7.92 (inactive),0.495 (inactive),1.4,0.0243 (inactive),0.0217,1.49,1.08,-0.0774
COCCOC(=O)N1C(=O)[C@@]2(c3cc(C#CC4(O)CCCCCC4)ccc31)[C@H](c1ccc(O)cc1)N1[C@H](c3ccccc3)[C@H](c3ccccc3)OC(=O)[C@H]1[C@@H]2C(=O)Nc1nc2ccccc2s1,1.87,0.186,-0.045,0.769,1.15,1.15,1.02,1.41 (inactive),2.31,0.468,1.35,0.861 (inactive),-0.0153 (inactive),0.383 (inactive),3.08,-0.369 (inactive),1.04,1.59,1.1,0.292
CC(CO)N1C(=O)[C@@H]2C3C(=O)OCCC/C=C\[C@H]3OC23C=CCN(c2ccc4ccccc4c2)C(=O)[C@@H]13 (stereo not given in full),0.122,-0.933,-0.118,-0.594,-0.874,0.168,1.26,-0.775 (inactive),-0.576,-0.0994,0.0691,-0.531 (inactive),-0.743 (inactive),-0.0295 (inactive),-0.504,0.0095 (inactive),-0.0516,-0.871,-0.341,-0.18
CN1C(=O)C2C=CC(C(O)C3=C[C@H]4C[C@@H](C3)C4(C)C)N(Nc3ccccc3)C2C1=O (stereo not given in full),1.23,0.329,-0.0454,0.677,1.49,0.986,1.02,0.175 (inactive),1.23,0.064,0.965,0.443 (inactive),0.192 (inactive),1.31 (inactive),2.46,0.0208 (inactive),0.161,0.305,1.14,-0.0065
O=C1C2C=CC(C(O)C3CCCCC3)N(Nc3ccc([N+](=O)[O-])cc3)C2C(=O)N1c1ccccc1 (stereo not given),0.274,0.167,0.0333,0.239,-0.795,1.33,1.18,-1.48 (inactive),-0.688,-0.236,1.56,0.139 (inactive),0.341 (inactive),3.55 (inactive),3.19,-1.15 (inactive),-0.314,-0.995,-0.273,-0.226
CCCN1C(=O)[C@]2(CCS(=O)(=O)c3ccccc3)N=C(c3ccc(OCCCO)cc3)O[C@@H]2c2ccccc21,0.375,-0.212,-0.0027,0.572,0.58,1.28,1.27,-0.775 (inactive),0.458,-0.0645,1.54,-0.559 (inactive),-0.0812 (inactive),2.82 (inactive),2.84,1.97 (inactive),0.106,0.866,1.09,-0.0509
C=CCOC(=O)[C@@H]1[C@H]2C(=O)O[C@H](c3ccccc3)[C@H](c3ccccc3)N2[C@H](c2ccc(OCCOC(=O)[C@@H]3C[C@@H]4C(=O)N[C@@H](CCCCN(C)C)C(=O)N4[C@@H]3c3ccc(O)cc3)cc2)[C@@]12C(=O)Nc1ccc(I)cc12,-0.317,0.25,-0.0216,0.347,1.2,1.11,1.2,0.0976 (inactive),0.171,-0.108,1.51,0.767 (inactive),-0.858 (inactive),1.51 (inactive),2.95,-0.907 (inactive),-0.119,1.24,1.11,0.0727
C=CC[C@]12N=C(c3ccc(OCCCO)cc3)O[C@H]1c1ccccc1N(Cc1ccccc1)C2=O,1.67,0.473,-0.0316,-0.138,0.877,0.138,0.774,-2.33 (inactive),0.625,0.0176,1.46,-0.523 (inactive),-0.371 (inactive),1.89 (inactive),1.04,0.508 (inactive),0.331,0.313,0.483,-0.0692
CCCCN1CC=CC23O[C@@H]4/C=C\CCC(C)OC(=O)C4[C@H]2C(=O)N(CCCCCO)[C@@H]3C1=O (stereo not given in full),0.141,-0.421,-0.132,-1.16,-0.784,0.768,0.178,0.464 (inactive),-0.526,-0.0994,0.445,-0.402 (inactive),-0.831 (inactive),-0.868 (inactive),1.72,0.0029 (inactive),-0.205,-0.976,-0.292,-0.227
O=C1NC(=O)C2C1C=CC(C(O)C(c1ccccc1)c1ccccc1)N2Nc1ccc(Cl)cc1Cl (stereo not given),0.246,-0.471,0.103,0.501,1.49,0.782,0.756,1.04 (inactive),1.44,0.0373,0.532,-0.111 (inactive),-0.767 (inactive),1.5 (inactive),2.86,-1.27 (inactive),0.185,0.561,0.982,-0.0267
